# PubChem BioAssay AID1159580 (chemical genetic matrix, 2015)
# Where “and” joins values, the source holds several entries; their conditions need not be identical. Equal entries are not always repeated. The campaign covered roughly 5,500 compounds. About 2,000 (36%) were called active. Not shown: some 18% with an inconclusive outcome. This is one part of the list. Unmarked numbers belong to inactive results. Cut-off read from the data, not from the text of the source: active = normalized growth mostly below about 0.91 (no sharp cut-off); inconclusive = no clear call, values can overlap the other calls; inactive = mostly above about 0.92.
# Experiment: chemical genetic growth profiling, strain panel (AID 1159580);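 note: tested at 20 µM; growth read once vehicle control cultures reached saturation at 30 °C; 1 = growth at the plate median or of vehicle wells; lower values mean less growth of the strain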
# Conditions: S. cerevisiae deletion strains, growth OD
compound,measurement,setting,value
COc1ccc2cc(CCC(C)=O)ccc2c1,normalized growth,"locus YAL013W, strain DEP1, hits give low values",0.952
same,normalized growth,"locus YAL021C, strain ccr4, hits give low values",0.986
same,normalized growth,"locus YAL026C, strain drs2, hits give low values",0.996
same,normalized growth,"locus YAL030W, strain snc1, hits give low values",0.992
same,normalized growth,"locus YBL061C, strain skt5, hits give low values",0.981
same,normalized growth,"locus YBR009C, strain hhf1, hits give low values",0.989
same,normalized growth,"locus YBR021W, strain FUR4, hits give low values",0.947
same,normalized growth,"locus YBR023C, strain chs3, hits give low values",0.977
same,normalized growth,"locus YBR171W, strain sec66, hits give low values",0.985
same,normalized growth,"locus YBR229C, strain ROT2, hits give low values",0.919
same,normalized growth,"locus YBR231C, strain swc5, hits give low values",0.996
same,normalized growth,"locus YBR279W, strain paf1, hits give low values",0.993
same,normalized growth,"locus YCL011C, strain gbp2, hits give low values",0.983
same,normalized growth,"locus YCL016C, strain dcc1, hits give low values",0.997
same,normalized growth,"locus YCL029C, strain bik1, hits give low values",0.939
same,normalized growth,"locus YCL061C, strain MRC1, hits give low values",1
same,normalized growth,"locus YCL069W, strain vba3, hits give low values",0.993
same,normalized growth,"locus YCR088W, strain abp1, hits give low values",0.989
same,normalized growth,"locus YDL005C, strain med2, hits give low values",1.02
same,normalized growth,"locus YDL035C, strain GPR1, hits give low values",0.93
same,normalized growth,"locus YDL040C, strain nat1, hits give low values",0.997
same,normalized growth,"locus YDL074C, strain BRE1, hits give low values",0.935
same,normalized growth,"locus YDL101C, strain DUN1, hits give low values",0.955
same,normalized growth,"locus YDL134C, strain PPH21, hits give low values",0.967
same,normalized growth,"locus YDL185W, strain tfp1, hits give low values",0.945
same,normalized growth,"locus YDL192W, strain arf1, hits give low values",0.91 (active)
same,normalized growth,"locus YDR001C, strain nth1, hits give low values",0.994
same,normalized growth,"locus YDR069C, strain doa4, hits give low values",1.01
same,normalized growth,"locus YDR101C, strain arx1, hits give low values",0.931
same,normalized growth,"locus YDR137W, strain rgp1, hits give low values",1.1
same,normalized growth,"locus YDR150W, strain NUM1, hits give low values",0.939
same,normalized growth,"locus YDR159W, strain sac3, hits give low values",1.03
same,normalized growth,"locus YDR162C, strain NBP2, hits give low values",0.943
same,normalized growth,"locus YDR195W, strain ref2",1.08
same,normalized growth,"locus YDR297W, strain sur2, hits give low values",0.99
same,normalized growth,"locus YDR318W, strain mcm21, hits give low values",0.93
same,normalized growth,"locus YDR334W, strain swr1, hits give low values",1.01
same,normalized growth,"locus YDR335W, strain msn5, hits give low values",0.999
same,normalized growth,"locus YDR388W, hits give low values",0.942
same,normalized growth,"locus YDR392W, strain spt3, hits give low values",0.967
same,normalized growth,"locus YDR502C, strain sam2, hits give low values",0.908 (active)
same,normalized growth,"locus YEL003W, strain gim4, hits give low values",0.991
same,normalized growth,"locus YEL037C, strain rad23, hits give low values",0.991
same,normalized growth,"locus YEL061C, strain CIN8 (second series), hits give low values",1
same,normalized growth,"locus YEL061C, strain CIN8, hits give low values",0.946
same,normalized growth,"locus YER015W, strain faa2, hits give low values",1
same,normalized growth,"locus YER016W, strain bim1, hits give low values",0.99
same,normalized growth,"locus YER110C, hits give low values",0.901
same,normalized growth,"locus YER111C, strain swi4, hits give low values",1
same,normalized growth,"locus YER155C, strain BEM2 (second series), hits give low values",0.843 (active)
same,normalized growth,"locus YER155C, strain BEM2, hits give low values",0.965
same,normalized growth,"locus YER167W, strain BCK2, hits give low values",0.92
same,normalized growth,"locus YFR010W, strain ubp6, hits give low values",1.01
same,normalized growth,"locus YGL078C, strain dbp3, hits give low values",0.921 (active)
same,normalized growth,"locus YGL086W, strain mad1, hits give low values",0.942
same,normalized growth,"locus YGL167C, strain pmr1, hits give low values",0.99
same,normalized growth,"locus YGL173C, strain kem1, hits give low values",0.987
same,normalized growth,"locus YGL227W, strain vid30, hits give low values",0.999
same,normalized growth,"locus YGL240W, strain doc1, hits give low values",0.929
same,normalized growth,"locus YGL248W, strain PDE1, hits give low values",0.959
same,normalized growth,"locus YGL253W, strain hxk2, hits give low values",0.992
same,normalized growth,"locus YGR078C, strain PAC10, hits give low values",0.938
same,normalized growth,"locus YGR135W, strain pre9, hits give low values",0.881 (active)
same,normalized growth,"locus YGR229C, strain SMI1, hits give low values",0.919
same,normalized growth,"locus YGR252W, strain gcn5, hits give low values",0.763 (active)
same,normalized growth,"locus YHR013C, strain ard1, hits give low values",1.02
same,normalized growth,"locus YHR027C, strain rpn1, hits give low values",0.991
same,normalized growth,"locus YHR030C, strain SLT2, hits give low values",0.958 and 0.924
same,normalized growth,"locus YHR079C, strain IRE1 (second series), hits give low values",0.939
same,normalized growth,"locus YHR079C, strain IRE1, hits give low values",0.956
same,normalized growth,"locus YHR094C, strain hxt1, hits give low values",0.96
same,normalized growth,"locus YHR129C, strain ARP1, hits give low values",0.971
same,normalized growth,"locus YHR142W, strain chs7, hits give low values",0.976
same,normalized growth,"locus YHR200W, strain rpn10, hits give low values",0.933
same,normalized growth,"locus YIL066C, strain RNR3, hits give low values",0.929
same,normalized growth,"locus YIL073C, strain SPO22, hits give low values",0.92
same,normalized growth,"locus YIL125W, strain kgd1, hits give low values",0.942
same,normalized growth,"locus YIR030C, strain dcg1, hits give low values",0.929
same,normalized growth,"locus YJL092W, strain hpr5, hits give low values",0.992
same,normalized growth,"locus YJL095W, strain BCK1 (second series), hits give low values",0.99
same,normalized growth,"locus YJL095W, strain BCK1, hits give low values",0.922 and 0.939
same,normalized growth,"locus YJL115W, strain asf1, hits give low values",1.01
same,normalized growth,"locus YJL129C, strain trk1, hits give low values",0.97
same,normalized growth,"locus YJL134W, strain LCB3, hits give low values",0.958
same,normalized growth,"locus YJL154C, strain vps35, hits give low values",0.992
same,normalized growth,"locus YJL164C, strain tpk1, hits give low values",0.992
same,normalized growth,"locus YJL166W, strain qcr8, hits give low values",0.989
same,normalized growth,"locus YJL168C, strain set2, hits give low values",0.957
same,normalized growth,"locus YJL187C, strain SWE1 (second series), hits give low values",0.959
same,normalized growth,"locus YJL187C, strain SWE1, hits give low values",0.992
same,normalized growth,"locus YJR043C, strain POL32, hits give low values",0.917
same,normalized growth,"locus YJR066W, strain TOR1, hits give low values",0.926
